# From ChEMBL document CHEMBL3988442, “University of Dundee, Small-Polar-MMV Screening Library” (2021)
# Out of some 66,000 compounds screened, about 960 (1.5%) showed an effect of 50% or more. Many of the other results were omitted from the sample, so strong results are more common in it than they were.
# System: Trypanosoma brucei
# Test: Trypanosoma brucei 72 hour study
# Format: functional, organism-based
# Set-up: scale not given: in the data most compounds retested in dose-response had high values
structure (smiles),measurement,setting,value
O=C(CCN1CCc2ccccc21)N1C[C@@H](O)[C@H](N2CCCC2)C1,Percent Effect,"30.3 µM, […]",-36.76%
CC(C)c1cc(=O)[nH]c(C(C)(C)N)n1.Cl,Percent Effect,"30 µM, 30.03 µM",-29.56%
Cc1cc(C(=O)N2CCc3nc(C4CCCN4)ncc3C2)cs1.Cl (stereo not drawn),Percent Effect,"30.3 µM, […]",-23.19%
CCN(CC)CCn1c(=O)oc2ccccc21.Cl,Percent Effect,"30 µM, 30.03 µM",-24.39%
CCn1cc(Cl)c(C(=O)NCCOC)n1,Percent Effect,"30.3 µM, […]",-26.01%
CC(=O)N1CCCCC12CCCN(Cc1ccco1)C2.O=C(O)C(F)(F)F (stereo not drawn),Percent Effect,"30.3 µM, […]",5.13%
O=C(O)C(F)(F)F.O=C(c1ccco1)N1CC[C@@H]2O[C@H](COCCN3CCCC3)CC[C@@H]21,Percent Effect,"30 µM, 30.03 µM",43.22%
COCCCNC(=O)NCc1cccn1Cc1ccccc1C,Percent Effect,"30 µM, 30.03 µM",-24.61%
CCc1nc(C)cc(N2CCCC(C(=O)c3ccc(OC)cc3C)C2)n1 (stereo not drawn),Percent Effect,"30.3 µM, […]",68.93%
CCCc1nnc(NCCc2noc(C3CCC3)n2)o1,Percent Effect,"30 µM, 30.03 µM",-16.87%
CC(C)CCN1C2(CCN(Cc3nccs3)C2)c2ccccc2S1(=O)=O.O=C(O)C(F)(F)F (stereo not drawn),Percent Effect,"30.3 µM, […]",91.13%
O=C(O)C(F)(F)F.O=C([C@H]1CCCO1)N1CCN(CCn2cccn2)c2ncccc2C1,Percent Effect,"30.3 µM, […]",-89.38%
CN(C)c1ccc(-c2cc(C(=O)O)cc(S(=O)(=O)NC3CC3)c2)cc1,Percent Effect,"30 µM, 30.03 µM",102.4%
O=C(CCSc1ccc(F)cc1)N1CCN(c2cnccn2)CC1,Percent Effect,"30 µM, 30.03 µM",-62.17%
Cc1cc(S(=O)(=O)NC(C)(C)CN)c(F)cc1F.Cl,Percent Effect,"30 µM, 30.03 µM",-23.52%
CC(C)NC(=O)N1CC(=O)c2sc(NC3CCCCC3)nc2C1,Percent Effect,"30.3 µM, […]",-21.05%
CCC(=O)N1Cc2nccn2CC(CN(C)Cc2cccnc2)C1.O=C(O)C(F)(F)F.O=C(O)C(F)(F)F (stereo not drawn),Percent Effect,"30 µM, 30.03 µM",3.591%
O=C(O)c1cc(-c2ccn(CC3CC3)n2)n2ccccc12,Percent Effect,"30.3 µM, […]",-1.96%
Cc1cc(C)c(C#N)c(NCCn2cnnc2C(C)C)n1,Percent Effect,"30 µM, 30.03 µM",-40.75%
CCn1cnnc1CN(C)Cc1nc(-c2cc(OC)ccc2F)oc1C,Percent Effect,"30 µM, 30.03 µM",-24.61%
O=C(NCc1ccccc1-n1cccn1)C1CC2(CCNCC2)CN1 (stereo not drawn),Percent Effect,"30 µM, 30.03 µM",40.65%
CCCn1cc(S(=O)(=O)N[C@H]2CN(CCO)C[C@@H]2C2CC2)cn1,Percent Effect,"30 µM, 30.03 µM",-20.35%
CCn1ccnc1C1CCN(Cc2cccc(Cl)c2)CC1,Percent Effect,"30 µM, 30.03 µM",-40.4%
CC(C)n1nc(CN2CCCCC2)c2c1CN(C(=O)c1ccno1)C2.O=C(O)C(F)(F)F,Percent Effect,"30.3 µM, […]",-65.47%
Cl.Clc1ccccc1OCCc1cc(C2CCNC2)n[nH]1 (stereo not drawn),Percent Effect,"30.3 µM, […]",-6.852%
Cc1ccc2nc(-c3nc4c([nH]3)CCCNC4=O)cn2c1,Percent Effect,"30 µM, 30.03 µM",99.29%
Cc1cc(-c2cnc(NCc3cccnc3)nc2C(C)C)on1,Percent Effect,"30 µM, 30.03 µM",23.42%
CNS(=O)(=O)Cc1ccc(CNC(=O)c2ccccn2)cc1,Percent Effect,"30.3 µM, […]",-17.29%
same,Percent Effect,"10 mM, 10 mM as filed; unlikely as a test dose",-30.84%
Cc1ccc(N2CC[C@H](OCC3CC3)[C@@H]2Cc2cnn(C)c2)nn1,Percent Effect,"30 µM, 30.03 µM",51.55%
Br.Cc1c(NC(=O)CN2CCN(C3CCCC3)C(=O)C2)cnn1C,Percent Effect,"30.3 µM, […]",-20.91%
O=C(Cc1cccnc1)NC1COc2ccccc2C1=O (stereo not drawn),Percent Effect,"30.3 µM, […]",-65.37%
Cc1ccccc1OCC1CCCN(C(=O)CN(C)C2CCNCC2)C1 (stereo not drawn),Percent Effect,"30 µM, 30.03 µM",59.87%
Cc1ccc(C(=O)N2CCOCC2C(N)=O)c(F)c1 (stereo not drawn),Percent Effect,"30 µM, 30.03 µM",-8.01%
Cc1ccc(CN2CCOC3(CCCN(c4cccc(F)c4)C3)C2)o1.O=C(O)C(F)(F)F.O=C(O)C(F)(F)F (stereo not drawn),Percent Effect,"30.3 µM, […]",98.9%
Cc1nn(C)c2ncnc(N3CCCC(C)(O)C3)c12 (stereo not drawn),Percent Effect,"30 µM, 30.03 µM",2.016%
CN(C)CCCNC(=O)c1cnc(Cc2ccc(F)cc2)s1,Percent Effect,"30 µM, 30.03 µM",52.82%
CN(C)S(=O)(=O)c1ccc(-c2nc(C#N)c(NC3CCCCC3)o2)o1,Percent Effect,"30 µM, 30.03 µM",-26.33%
O=C(C1CCOCC1)N1CCc2ncc(CN3CCOCC3)n2CC1.O=C(O)C(F)(F)F,Percent Effect,"30.3 µM, […]",-405.3%
O=C1CN(C(=O)[C@H]2CC[C@]3(CC2)CNC(=O)c2ccccc2O3)CCN1,Percent Effect,"30.3 µM, […]",-6.646%
Cc1[nH]nc(CCC(=O)N2CCc3ncnc(NCCO)c3CC2)c1C,Percent Effect,"30 µM, 30.03 µM",-37%
CC(N)C(=O)N1CCC(Oc2cccc(C(F)(F)F)c2)CC1 (stereo not drawn),Percent Effect,"30.3 µM, […]",98.32%
CC(=O)NCc1nc(CCOc2ccc(Cl)cc2)no1,Percent Effect,"30 µM, 30.03 µM",-81.13%
COCC(C)NCc1nc(-c2ccc(C)cc2)c(-c2ccccn2)[nH]1 (stereo not drawn),Percent Effect,"30 µM, 30.03 µM",72.12%
CNc1ncc2c(n1)CN(C1CCCC1)C2=O,Percent Effect,"30.3 µM, […]",-26.22%
CC(C)Cn1cncc1-c1nc2c([nH]1)CCCNC2=O,Percent Effect,"30 µM, 30.03 µM",-24.09%
Cc1cc2occ(CC(=O)N3CCC(O)(CN(C)C)C3)c2cc1Cl (stereo not drawn),Percent Effect,"30.3 µM, […]",99.94%
CCCN(C(=O)c1ccncc1)c1nc2c(s1)CCc1c-2cnn1C,Percent Effect,"30.3 µM, […]",55.53%
Cc1nc(CN2CCO[C@H]3[C@H](OCC(=O)N(C)C)CC[C@@H]32)cs1.O=C(O)C(F)(F)F,Percent Effect,"30 µM, 30.03 µM",-32.64%
CSc1nccc(N2C[C@@H](CN3CCCCC3)[C@@H](CO)C2)n1,Percent Effect,"30.3 µM, […]",-9.185%
CO[C@H]1CCN(c2ccc(C)nn2)[C@H]1Cc1cnn(C)c1,Percent Effect,"30 µM, 30.03 µM",12.56%
Cc1cccc(S(=O)(=O)N2CC[C@H]3CO[C@H](CN(C)C)[C@H]3C2)c1.O=C(O)C(F)(F)F,Percent Effect,"30 µM, 30.03 µM",25.11%
Cc1cc(N2CCc3cncnc3C2)n2nc(C(F)(F)F)nc2n1,Percent Effect,"30 µM, 30.03 µM",-22.1%
